Assay results from PubChem BioAssay (NCATS).
Several values for one entry are separate records, joined by “and”; a condition that tells them apart may be missing. Identical values can stand only once. Records with an inconclusive call do not appear. More than one record can exist for a structure, and the calls need not agree. Activity calls are given as the source filed them. Calls come from the whole dose curve; as a rule, active = well fitted inhibition curve with a large enough effect; inconclusive = small, poorly fitted or top-dose-only effect; inactive = flat fitted curve, though single readings scatter. Numbered stars: 1 amine (or outer) side, 2 acyl side, 3 side chain; on linkers, the order of the positions; unused ones are H or OH. Bridge positions count the residues as written; N and C are the ends. Square brackets hold non-standard residues; d marks the D form. Peptide text beside a SMILES is read from it. I, II: the chains in the order shown. Actinocin(9to1) = Cc1c2oc3c(C)ccc(C(=O)[*:1])c3nc-2c(C(=O)[*:2])c(N)c1=O; NMeV = CN[C@H](C(=O)O)C(C)C; Sar = CNCC(=O)O

Target: Glutathione peroxidase 1 (Homo sapiens) (UniProt P07203)
Experiment: Primary qHTS Assay for Inhibitors of Recombinant Selenoprotein Glutathione Peroxidase 1 (GPX1) (AID 1845191)
Conditions: recombinant GPX1, GR-coupled NADPH fluorescence, 15 min; series mostly up to 48.8 µM; activity, negative = inhibition: at the top concentration
Outline: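 Recombinant GPX1 (10 nM final) was preincubated with compound for 30 min at room temperature, then reacted with 1 mM GSH, 0.5 mM CHP, 0.5 mM NADPH and 100 nM glutathione reductase; NADPH fluorescence (340/450 nm) was read at 0 and 15 min.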
% is set by controls: 0 for no effect and ±100 for the full control effect; potency is the fitted concentration of half-maximal effect.
Note: nearly all actives have a fitted effect of over 65% in size.

Glutathione peroxidase 1 (Homo sapiens), sequence (P07203 whole entry, looked up): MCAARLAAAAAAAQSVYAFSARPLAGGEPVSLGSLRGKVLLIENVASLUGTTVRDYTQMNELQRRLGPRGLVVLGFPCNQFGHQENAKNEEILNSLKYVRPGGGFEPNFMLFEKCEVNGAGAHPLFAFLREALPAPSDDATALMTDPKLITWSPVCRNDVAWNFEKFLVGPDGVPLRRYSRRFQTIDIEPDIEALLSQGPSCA

SMILES	Potency	outcome	activity, negative = inhibition
CC(=O)OCC(=O)[C@@]1(O)[C@H](C)C[C@H]2[C@@H]3CCC4=CC(=O)C=C[C@]4(C)[C@@]3(F)[C@@H](O)C[C@@]21C	inactive		
C[C@]12CCC(=O)C=C1[C@@H]1C[C@@H]1[C@H]1[C@@H]3[C@@H]4C[C@@H]4[C@@]4(CCC(=O)O4)[C@@]3(C)CC[C@@H]12	inactive		
C[C@H]1C[C@H]2[C@@H]3CCC4=CC(=O)C=C[C@]4(C)[C@@]3(Cl)[C@@H](O)C[C@]2(C)[C@@]1(O)C(=O)CO		inactive	
N[C@@H](CCC(=O)N[C@@H](CS)C(=O)NCC(=O)O)C(=O)O		inactive [at 27.7 µM]	
CN(C)CC/C=C1\c2ccccc2Sc2ccc(Cl)cc21		inactive	
Cc1c(N(C)CS(=O)(=O)O)c(=O)n(-c2ccccc2)n1C	3.21 µM (active)		
N[C@H](Cc1c[nH]c2ccccc12)C(=O)O			-24.6% (inactive)
Cc1cccn2c(=O)c(-c3nnn[nH]3)cnc12			-23.9% [at 27.7 µM] (inactive)

Target: Phospholipid hydroperoxide glutathione peroxidase GPX4 (Homo sapiens) (UniProt P36969)
Experiment: Primary qHTS Assay for Inhibitors of Recombinant Selenoprotein Glutathione Peroxidase 4 (GPX4) (AID 1845192)
Conditions: recombinant GPX4, GR-coupled NADPH fluorescence, 15 min; series mostly up to 50 µM; activity change, negative = inhibition: at the top concentration
Outline: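 GR-coupled readout: 100 nM GR, 1 mM GSH, 0.5 mM NADPH; NADPH fluorescence (ex 340/em 450 nm) read at t=0 and after 15 min RT. GPX4 200 nM, preincubated 30 min with compound; substrate 0.5 mM CHP.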

Phospholipid hydroperoxide glutathione peroxidase GPX4 (Homo sapiens), sequence (P36969 whole entry, looked up): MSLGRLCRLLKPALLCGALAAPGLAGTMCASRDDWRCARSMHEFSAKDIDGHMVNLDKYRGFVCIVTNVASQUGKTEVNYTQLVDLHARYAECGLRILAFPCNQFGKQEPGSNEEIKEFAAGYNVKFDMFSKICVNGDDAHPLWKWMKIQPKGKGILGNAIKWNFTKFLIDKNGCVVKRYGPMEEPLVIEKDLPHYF

SMILES	outcome	activity change, negative = inhibition	Potency
COc1cc(OC)cc(OC)c1	inactive		
CCOC(=O)n1ccn(C)c1=S		-0.743% (inactive)	
Oc1c(I)cc(Cl)c2cccnc12		-9.01% (inactive)	
CC(C)(CO)[C@@H](O)C(=O)NCCCO		1.05% (inactive)	
Cc1ccccc1C(=O)Nc1ccc(C(=O)N2CCCC(N(C)C)c3ccccc32)cc1 (centres undefined)		3.25% (inactive)	
OC[C@@H](O)[C@@H](O[C@@H]1O[C@H](CO)[C@H](O)[C@H](O)[C@H]1O)[C@H](O)[C@@H](O)CO	inactive		
CC(=O)OCC(=O)[C@@]12OC(C)(C)O[C@@H]1C[C@H]1[C@@H]3C[C@H](F)C4=CC(=O)C=C[C@]4(C)[C@@]3(F)[C@@H](O)C[C@@]12C			inactive
COc1cccc(OC)c1C(=O)N[C@@H]1C(=O)N2[C@@H]1SC(C)(C)[C@@H]2C(=O)O			inactive
CC(=O)OCC(=O)[C@@]1(O)[C@H](C)C[C@H]2[C@@H]3CCC4=CC(=O)C=C[C@]4(C)[C@@]3(F)[C@@H](O)C[C@@]21C			inactive
C[C@H]1[C@H](NC(=O)/C(=N/OC(C)(C)C(=O)O)c2csc(N)n2)C(=O)N1S(=O)(=O)O (stereo in doubt)		4.33% (inactive)	
COc1cccc(CCc2ccccc2OCC(CN(C)C)OC(=O)CCC(=O)O)c1 (centres undefined)		-6.19% (inactive)	
CCCOC(C(=O)OC1CCN(C)CC1)(c1ccccc1)c1ccccc1		-0.345% (inactive)	
CN(C/C=C/c1ccccc1)Cc1cccc2ccccc12		-39.7% (inactive)	
COc1cc(NS(C)(=O)=O)ccc1Nc1c2ccccc2nc2ccccc12			inactive and 22.4 µM (active)
Cc1cc(O)c(C(C)C)cc1Cl	inactive		
C[C@]12CCC(=O)C=C1[C@@H]1C[C@@H]1[C@H]1[C@@H]3[C@@H]4C[C@@H]4[C@@]4(CCC(=O)O4)[C@@]3(C)CC[C@@H]12			inactive

SMILES	outcome	activity change, negative = inhibition	Potency
C[C@H]1C[C@H]2[C@@H]3CCC4=CC(=O)C=C[C@]4(C)[C@@]3(Cl)[C@@H](O)C[C@]2(C)[C@@]1(O)C(=O)CO	inactive		
CC(C)NC[C@@H](O)COc1cccc2ccccc12	inactive		
Clc1ccc2c(c1)CCc1cccnc1C2=C1CCNCC1	inactive		
COc1ccc(CN2CCN(C(c3ccc(F)cc3)c3ccc(F)cc3)CC2)c(OC)c1OC			inactive
CC(C)COC(=O)c1ccc(N)cc1		-2.63% (inactive)	
N[C@@H](CCC(=O)N[C@@H](CS)C(=O)NCC(=O)O)C(=O)O	inactive [at 27.8 µM]		
COCc1c(C(C)C)nc(C(C)C)c(/C=C/[C@@H](O)C[C@@H](O)CC(=O)O)c1-c1ccc(F)cc1		-11% (inactive)	
CCN1CCN(c2cc3c(cc2F)c(=O)c(C(=O)O)cn3C2CC2)CC1		1.52% (inactive)	
CCOc1ccc(Cc2nccc3cc(OCC)c(OCC)cc23)cc1OCC		-2.91% (inactive)	
CN(C)CC/C=C1\c2ccccc2Sc2ccc(Cl)cc21	inactive		
CC(=O)O[C@]1(C(C)=O)CC[C@H]2[C@@H]3C[C@H](C)C4=CC(=O)CC[C@]4(C)[C@H]3CC[C@@]21C		-2.17% (inactive)	
CCCSS/C(CCO)=C(\C)N(C=O)Cc1cnc(C)nc1N		0.815% (inactive)	
COc1ccc(C2C(=O)c3ccccc3C2=O)cc1		-9.4% (inactive)	
C=C(CC)C(=O)c1ccc(OCC(=O)O)c(Cl)c1Cl	inactive		
Cc1c2oc3c(C)ccc(C(=O)N[C@@H]4C(=O)N[C@H](C(C)C)C(=O)N5CCC[C@H]5C(=O)N(C)CC(=O)N(C)[C@@H](C(C)C)C(=O)O[C@@H]4C)c3nc-2c(C(=O)N[C@@H]2C(=O)N[C@H](C(C)C)C(=O)N3CCC[C@H]3C(=O)N(C)CC(=O)N(C)[C@@H](C(C)C)C(=O)O[C@@H]2C)c(N)c1=O (I: T[dV]P[Sar][NMeV] / II: T[dV]P[Sar][NMeV]; ester I:1-I:C, II:1-II:C; linker I:N-II:N via Actinocin(9to1))	inactive		
